Data as given in PubChem BioAssay AID1159580 (chemical genetic matrix, 2015).
About 2,000 (36%) of roughly 5,500 compounds were called active. Inconclusive results (about 18%) are left out. Rule as the data show it: active = normalized growth mostly below about 0.91 (no sharp cut-off); inconclusive = no clear call, values can overlap the other calls; inactive = mostly above about 0.92. Some of the results follow.

Experiment: chemical genetic growth profiling, strain panel (AID 1159580);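 also: tested at 20 µM; growth read once vehicle control cultures reached saturation at 30 °C; 1 = growth at the plate median or of vehicle wells; lower values mean less growth of the strain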
Details: growth OD

Measured: normalized growth

O=C(/C=C/c1ccccc1)c1c(O)cc(O)cc1O
inactive: S. cerevisiae deletion strains, locus YAL013W, strain DEP1, active compounds read low 1.01 | S. cerevisiae deletion strains, locus YBR021W, strain FUR4, active compounds read low 0.995 | S. cerevisiae deletion strains, locus YBR229C, strain ROT2, active compounds read low 1.01 | S. cerevisiae deletion strains, locus YCL029C, strain bik1, active compounds read low 1 | S. cerevisiae deletion strains, locus YDL035C, strain GPR1, active compounds read low 1.02 | S. cerevisiae deletion strains, locus YDL074C, strain BRE1, active compounds read low 1.02 | S. cerevisiae deletion strains, locus YDL101C, strain DUN1, active compounds read low 1.01 | S. cerevisiae deletion strains, locus YDL134C, strain PPH21, active compounds read low 1.02 | S. cerevisiae deletion strains, locus YDL185W, strain tfp1, active compounds read low 1.01 | S. cerevisiae deletion strains, locus YDL192W, strain arf1, active compounds read low 1 | S. cerevisiae deletion strains, locus YDR101C, strain arx1, active compounds read low 0.999 | S. cerevisiae deletion strains, locus YDR150W, strain NUM1, active compounds read low 1.02 | S. cerevisiae deletion strains, locus YDR162C, strain NBP2, active compounds read low 1.04 | S. cerevisiae deletion strains, locus YDR318W, strain mcm21, active compounds read low 0.995 | S. cerevisiae deletion strains, locus YDR388W, active compounds read low 0.997 | S. cerevisiae deletion strains, locus YDR502C, strain sam2, active compounds read low 1 | S. cerevisiae deletion strains, locus YEL061C, strain CIN8, active compounds read low 1.01 | S. cerevisiae deletion strains, locus YER110C, active compounds read low 1.01 | S. cerevisiae deletion strains, locus YER155C, strain BEM2, active compounds read low 1.01 | S. cerevisiae deletion strains, locus YER167W, strain BCK2, active compounds read low 1.01 | S. cerevisiae deletion strains, locus YGL078C, strain dbp3, active compounds read low 1 | S. cerevisiae deletion strains, locus YGL086W, strain mad1, active compounds read low 1 | S. cerevisiae deletion strains, locus YGL248W, strain PDE1, active compounds read low 1.01 | S. cerevisiae deletion strains, locus YGR078C, strain PAC10, active compounds read low 1.03 | S. cerevisiae deletion strains, locus YGR135W, strain pre9, active compounds read low 1 | S. cerevisiae deletion strains, locus YGR229C, strain SMI1, active compounds read low 1.02 | S. cerevisiae deletion strains, locus YGR252W, strain gcn5, active compounds read low 0.972 | S. cerevisiae deletion strains, locus YHR030C, strain SLT2, active compounds read low 1.01 | S. cerevisiae deletion strains, locus YHR079C, strain IRE1 (second series), active compounds read low 0.994 | S. cerevisiae deletion strains, locus YHR094C, strain hxt1, active compounds read low 1 | S. cerevisiae deletion strains, locus YHR129C, strain ARP1, active compounds read low 1.01 | S. cerevisiae deletion strains, locus YHR200W, strain rpn10, active compounds read low 1 | S. cerevisiae deletion strains, locus YIL066C, strain RNR3, active compounds read low 1.02 | S. cerevisiae deletion strains, locus YIL073C, strain SPO22, active compounds read low 1.04 | S. cerevisiae deletion strains, locus YIL125W, strain kgd1, active compounds read low 1 | S. cerevisiae deletion strains, locus YIR030C, strain dcg1, active compounds read low 0.999 | S. cerevisiae deletion strains, locus YJL095W, strain BCK1, active compounds read low 1.01 | S. cerevisiae deletion strains, locus YJL134W, strain LCB3, active compounds read low 1.01 | S. cerevisiae deletion strains, locus YJL168C, strain set2, active compounds read low 0.993 | S. cerevisiae deletion strains, locus YJL187C, strain SWE1 (second series), active compounds read low 1.01 | S. cerevisiae deletion strains, locus YJR043C, strain POL32, active compounds read low 0.998 | S. cerevisiae deletion strains, locus YJR075W, strain HOC1, active compounds read low 1.01 | S. cerevisiae deletion strains, locus YKL009W, strain mrt4, active compounds read low 1.01 | S. cerevisiae deletion strains, locus YKL068W, active compounds read low 1 | S. cerevisiae deletion strains, locus YKL085W, strain MDH1 (second series), active compounds read low 1 | S. cerevisiae deletion strains, locus YKL085W, strain MDH1, active compounds read low 1 | S. cerevisiae deletion strains, locus YKL190W, strain CNB1, active compounds read low 1.01 | S. cerevisiae deletion strains, locus YKR001C, strain vps1, active compounds read low 1.01 | S. cerevisiae deletion strains, locus YLR039C, strain RIC1, active compounds read low 1.04 | S. cerevisiae deletion strains, locus YLR058C, strain SHM2, active compounds read low 1.01 | S. cerevisiae deletion strains, locus YLR102C, strain apc9, active compounds read low 0.998 | S. cerevisiae deletion strains, locus YLR262C, strain YPT6, active compounds read low 1.06 | S. cerevisiae deletion strains, locus YLR268W, strain sec22, active compounds read low 0.989 | S. cerevisiae deletion strains, locus YLR330W, strain CHS5, active compounds read low 1.01 | S. cerevisiae deletion strains, locus YLR342W, strain FKS1 (second series), active compounds read low 1 | S. cerevisiae deletion strains, locus YLR371W, strain rom2, active compounds read low 0.997 | S. cerevisiae deletion strains, locus YLR418C, strain cdc73, active compounds read low 0.992 | S. cerevisiae deletion strains, locus YML016C, strain PPZ1, active compounds read low 1.01 | S. cerevisiae deletion strains, locus YML032C, strain rad52, active compounds read low 1 | S. cerevisiae deletion strains, locus YML124C, strain tub3, active compounds read low 1.01 | S. cerevisiae deletion strains, locus YMR078C, strain ctf18, active compounds read low 1 | S. cerevisiae deletion strains, locus YMR223W, strain ubp8, active compounds read low 0.995 | S. cerevisiae deletion strains, locus YMR263W, strain SAP30, active compounds read low 1.02 | S. cerevisiae deletion strains, locus YMR307W, strain GAS1, active compounds read low 0.915 | S. cerevisiae deletion strains, locus YNL067W, strain RPL9B, active compounds read low 1.01 | S. cerevisiae deletion strains, locus YNL128W, strain TEP1, active compounds read low 1.02 | S. cerevisiae deletion strains, locus YNL153C, strain GIM3, active compounds read low 1.03 | S. cerevisiae deletion strains, locus YNL233W, strain BNI4, active compounds read low 1.02 | S. cerevisiae deletion strains, locus YNL250W, strain rad50, active compounds read low 1.01 | S. cerevisiae deletion strains, locus YNL271C, strain bni1, active compounds read low 1 | S. cerevisiae deletion strains, locus YNL298W, strain CLA4, active compounds read low 1.01 | S. cerevisiae deletion strains, locus YNL307C, strain MCK1, active compounds read low 1.01 | S. cerevisiae deletion strains, locus YNL322C, strain KRE1, active compounds read low 1.01 | S. cerevisiae deletion strains, locus YNR052C, strain pop2, active compounds read low 0.998 | S. cerevisiae deletion strains, locus YOL006C, strain TOP1, active compounds read low 1.05 | S. cerevisiae deletion strains, locus YOL012C, strain htz1 0.787 | S. cerevisiae deletion strains, locus YOL147C, strain pex11, active compounds read low 1.01 | S. cerevisiae deletion strains, locus YOR061W, strain CKA2, active compounds read low 1.01 | S. cerevisiae deletion strains, locus YOR069W, strain VPS5, active compounds read low 1.01 | S. cerevisiae deletion strains, locus YOR136W, strain idh2, active compounds read low 0.995 | S. cerevisiae deletion strains, locus YOR144C, strain elg1, active compounds read low 1 | S. cerevisiae deletion strains, locus YOR184W, strain ser1, active compounds read low 1.01 | S. cerevisiae deletion strains, locus YOR316C, strain cot1, active compounds read low 0.996 | S. cerevisiae deletion strains, locus YPL055C, strain LGE1, active compounds read low 1.05 | S. cerevisiae deletion strains, locus YPL241C, strain CIN2, active compounds read low 1.01 | S. cerevisiae deletion strains, locus YPR119W, strain clb2, active compounds read low 0.997 | S. cerevisiae deletion strains, locus YPR141C, strain kar3, active compounds read low 1.01 | S. cerevisiae deletion strains, locus YPR163C, strain tif3, active compounds read low 1 | S. cerevisiae deletion strains, locus YPR167C, strain met16, active compounds read low 0.998 | S. cerevisiae deletion strains, strain wtn01, active compounds read low 1.01 | S. cerevisiae strains, strain wild type, active compounds read low 1.01
